# The list is not random: actives were taken first. Their share in the collection is about 3%.
# HIF-2a block: HIF-2a reporter inhibitors, primary screen, luminescence, 786-0 RCC cells | 786-0 RCC cells HIF-2a reporter, luciferase luminescence, overnight | inhibition, % at 18.8 µM | hit rate 0.72% among 360,000 | AID 624352, 2012;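 active = inhibition of the luminescence signal of 40% or more relative to plate controls, in a single-dose primary screen at 18.75 µM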
# Peg3 promoter: Peg3 promoter-driven luciferase inhibitors, primary screen, cell-based, HeLa, luciferase luminescence; HeLa PEG-Prom luciferase reporter, overnight; hit rate 1.7% among 360,000; AID 588405, 2011; inhibition, % at 20 µM;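 active = inhibition of at least 50% at 20 µM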
# CF NFkB block: inhibitors of PAF-induced NF-kB signaling, primary screen, cell-based, GFP fluorescence, uHTS; hit rate 0.86% among 360,000; KKLEB NF-kB-GFP reporter, GFP fluorescence overnight; inhibition, % at 5 µM;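 active = at least 50% inhibition at 5 µM, scaled per plate between neutral and stimulator controls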;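 also: PAF is a Pseudomonas aeruginosa culture filtrate used as stimulus; plate controls were PAF-stimulated DMSO wells for no effect and unstimulated DMSO wells for full effect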
# EBV LMP1 NFkB: EBV LMP1-driven NF-kappaB luciferase reporter inhibitors, primary screen, cell-based, luminescence, single point. inhibition, % at 12.5 µM. hit rate 0.69% among 350,000. AID 504558, 2011. LMP1-induced NF-kappaB luciferase reporter cells; in the data active = inhibition above about 41%;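 also: 0% = neutral control wells and 100% = reference inhibitor control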
# KKLEB tox: cytotoxicity in KKLEB CF airway cells, primary screen, cytotoxicity control for CF NF-kB inhibitor project, cell-based, uHTS, fluorescence assay plates | AID 602141, 2011 | hit rate 0.36% among 360,000 | activity change (cytotoxicity), % at 5 µM | KKLEB CF airway cells viability, ATPlite luminescence, overnight; stronger effect = lower value; cells stimulated with P. aeruginosa culture filtrate;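 active = corrected activity change at or below -50% at 5 µM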
# TRPM1 prom inh: inhibitors of MITF-dependent TRPM1 promoter reporter, primary screen, cell-based, SK-MEL-5, single point, luciferase. SK-MEL-5 TRPM1 promoter luciferase, 24 h. inhibition, % at 12.5 µM. hit rate 0.83% among 330,000;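 active = mean inhibition across replicates of 60% or more, whatever share of single replicates reaches that level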
# * hit, by the source's call; / = no result shown.
SMILES,HIF-2a block,Peg3 promoter,CF NFkB block,EBV LMP1 NFkB,KKLEB tox,TRPM1 prom inh
N#CC(CC(=O)OCc1ccccc1)NC(=O)OCc1ccccc1 (stereo not drawn),-1,-5,-10,2,-3,/
Nc1nc(-c2ccc(NC(=O)c3ccco3)cc2)cs1,-144,-70,-13,76*,-3,10
O=c1oc2ccccc2cc1-c1cn2cccnc2n1,-80,-173,-43,29,8,-1
N#Cc1ccc(-c2ccc(Cl)cc2)nc1SCC(=O)c1cccc(Cl)c1,16,86*,9,-48,-17,25
Cn1nc(C(C)(C)C)cc1C(=O)N1CCCCC1c1cc(C(=O)NCc2cccnc2)no1 (stereo not drawn),-14,13,-6,/,-12,/
CN(Cc1ccc(Cl)cc1)C(=O)CCl,-6,18,50*,17,-57*,9
COc1ccccc1NC1=C(N2CCCCC2)C(=O)c2ccccc2C1=O,-18,64*,0,4,-6,19
CSc1nc(N)nc(SCCS(=O)(=O)c2ccc(Cl)cc2)c1C#N,-4,33,24,-4,-65*,2
CCOC(=O)CCCC(=O)Nc1ncnc2c1C(c1ccccc1)c1c(ccc3ccccc13)O2 (stereo not drawn),25,36,-11,-10,4,-2
COc1ccc(-c2nn(-c3ccccc3)cc2/C=N/N2C(=O)CSC2=S)cc1,43*,57*,19,-18,-21,104*
CCn1c(SCC(=O)N2CCN(c3ccccc3)CC2)nc2c(c1=O)SC(C)C2 (stereo not drawn),19,5,15,17,-5,9
CC1(C)CC(NS(=O)(=O)c2ccc(F)cc2)CC(C)(C)N1,18,2,-4,43*,-5,2
Cc1cccc(NC(=O)c2cc(S(=O)(=O)N3CCCCC3)c[nH]2)c1,9,11,3,/,-6,/
COc1cccc(NC(=O)Nc2nnc(-c3ccccc3SCc3ccccc3)s2)c1,-4,4,6,-45,-15,14
Cc1cc(C)cc(C(O)c2ncc(-c3ccc4ccccc4c3)[nH]2)c1 (stereo not drawn),-12,7,4,/,-1,/
Cc1cccc(C)c1NC(=O)C(c1ccncc1)N1CCN(CCN(C)C)CC1 (stereo not drawn),3,/,/,/,/,/
Cc1c(CN(C)C)c2c(n1Cc1ccccc1)C(=O)c1ccc(Br)cc1-2,-6,67*,7,-4,-25,9
COc1ccc(NC(=S)N(CCN(C)C)C(C)c2ccncc2)cc1Cl (stereo not drawn),3,54*,-7,4,5,-5
COc1ccc2[nH]c(=O)c(CN(Cc3cccs3)S(=O)(=O)c3cccc4nsnc34)cc2c1,-25,66*,98*,35,-53*,11
CC[C@@H]1CC2=C(C(=O)OC(C)(C)O2)[C@H](c2ccc(Cl)cc2)O1,24,11,10,/,-8,/
Cc1cccc(C)c1Nc1cn[nH]c1,-1,-8,-9,/,-12,/
Cc1ccc2nc(-c3ccc(F)cc3)c(Cc3ccccc3C(F)(F)F)n2c1,-139,-111,7,/,-5,/
S=c1[nH]nc(-c2cc(-c3ccccc3)n[nH]2)n1/N=C/C(Br)=C/c1ccccc1,26,108*,104*,/,-77*,/
CC1=CC(=O)C(C(C)C)=C/C1=N/OS(=O)(=O)c1ccccc1,-16,106*,-1,-21,27,17
CC(C)n1cc(CN2CCCC(C(=O)Nc3cccc(-c4cc5ccccc5[nH]4)c3)C2)cn1 (stereo not drawn),7,97*,26,-6,-13,-2
Cc1sc(NC(=O)CCCC(=O)O)c(C(N)=O)c1-c1ccccc1,78*,-74,15,11,-4,41

# Bioassay records from PubChem.
